# Experimental data taken from PubChem BioAssay AID504848 (National Center for Advancing Translational Sciences (NCATS), 2011).
# Hit rate of the full screen: of about 2,300 compounds, about 1,400 (61%) were called active. About 29% were inconclusive and are not listed. The set was probably picked from earlier hits. Some of the results follow. Unmarked numbers belong to inactive results. Calls come from the whole dose curve; as a rule, active = well fitted inhibition curve with a large enough effect; inconclusive = small, poorly fitted or top-dose-only effect, or effect the other way; inactive = no such curve, though single readings can be large or run the other way.
# Test: Confirmation screen for delayed death inhibitors of the malarial parasite plastid, 96 hour incubation; note: nearly all actives have a fitted effect of over 60% in size
# Details: P. falciparum luciferase growth in erythrocytes; series mostly up to 28.7 µM; activity change, negative = inhibition: at the top concentration
# Method in brief: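 Erythrocytes infected with luciferase-expressing P. falciparum (2% hematocrit, 0.1% parasitemia final) in RPMI 1640 with 0.5% Albumax, exposed to compounds 96 h at 37 C, 5% CO2. Growth inhibition read as decreased luciferase luminescence.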
# % is set by controls: 0 for no effect and ±100 for the full control effect; potency is the fitted concentration of half-maximal effect.
SMILES,Potency,"activity change, negative = inhibition"
COc1ccc(CN(CCC(c2ccccc2)c2ccco2)C(=O)c2ccco2)cc1 (stereo not given),8.91 µM (active),
COCCn1c(SCc2csc(-c3ccccc3)n2)nc2ccccc21,12.6 µM (active),
O=C(Nc1ccccc1[N+](=O)[O-])c1cc(S(=O)(=O)N2CCOCC2)cs1,14.1 µM (active),
CCCCN(C)CCCNC(=O)c1cc(=O)[nH]c2ccc(S(=O)(=O)N3CCCCC3C)cc12 (stereo not given),1.12 µM (active),
CC(NC(=O)c1ccc([N+](=O)[O-])o1)C12CC3CC(CC(C3)C1)C2 (stereo not given),6.31 µM (active),
Cc1ccc(/C=N/NC(=O)CSc2nc3ccccc3c(=O)n2-c2ccccc2C)s1,6.31 µM (active),
CC(Oc1cccc(Cl)c1)C(=O)Nc1cc(S(=O)(=O)N2CCOCC2)ccc1N1CCCCC1 (stereo not given),3.98 µM (active),
COc1ccc(OC)c(NC(=O)c2nc(S(=O)(=O)Cc3ccccc3)ncc2Cl)c1,,2.57%
CCc1c(C(=O)NCCc2cccc(C)c2)[nH]c(C)c1C(C)=O,12.6 µM (active),
CN(C)S(=O)(=O)c1cc(NC(=O)c2cc(=O)c3ccccc3o2)ccc1Cl,5.01 µM (active),
O=C(Nc1ccccc1N1CCOCC1)c1ccc(F)c(S(=O)(=O)N2CCOCC2)c1,8.91 µM (active),
NC(=O)COc1ccc(C(=O)/C=C2/C(=O)Nc3ccccc32)cc1,,-10.3%
O=C(O)CCn1c(-c2ccccc2)cc2c1CCCC2=O,,-11.5%
CCC(C)NC(=O)c1cc(Cl)c(NC(=O)C2=C(C)OCCS2)cc1OC (stereo not given),10 µM (active),
O=C(CCl)NCCN1C(=O)S/C(=C\c2cccnc2)C1=O,5.01 µM (active),
C/C=C(\C)C(=O)NCCN1C2=NC[C@H](Cc3ccccc3)N2C[C@H]1Cc1ccc(O)cc1,3.55 µM (active),
COC(=O)Nc1ccc2c(c1)N(C(=O)CCCl)c1ccccc1S2,12.6 µM (active),
Cc1cccc2c1NC(=O)/C2=C\C(=O)c1cccs1,,-9.95%
COC(=O)c1ccc(NC(=O)C[n+]2ccccc2C)cc1,12.6 µM (active),
C=CCNC(=O)c1onc(CSc2ccc(Cl)cc2)c1C(=O)O,,-15.9%

SMILES,Potency,"activity change, negative = inhibition"
CCCc1[nH]nc2c1C(c1cc(OC)ccc1F)C(C#N)=C(N)O2 (stereo not given),3.55 µM (active),
O=C(/C=C/c1ccccc1Cl)c1ccc(O)cc1,10 µM (active),
c1ccc2oc(Cc3ccc(Cc4nc5ccccc5o4)cc3)nc2c1,8.91 µM (active),
CCCc1ccc(C(=O)NC(=O)c2ccccc2O)cc1,0.562 µM (active),
COc1ccc(C)c2sc(NC(=O)CCS(=O)(=O)c3ccccc3)nc12,,-23.6%
CC(=O)/C=C1/C(=O)Nc2ccccc21,12.6 µM (active),
Cc1cc(C)c(OCC(O)CNC(C)(C)C)c(C)c1 (stereo not given),7.08 µM (active),
COc1ccc(-c2nc3c(c(=O)c4ccccc4n3C)c(=O)n2Cc2ccccc2)cc1,7.08 µM (active),
CCOc1ccc(/C=C2\SC(=S)N(C(C(=O)O)c3ccccc3)C2=O)cc1OC (stereo not given),,-7.03%
Cc1cc(C)cc(NC(=O)c2ccc(CN3CCc4ccccc4C3)cc2)c1,11.2 µM (active),
CCn1c(=O)cc(C(=O)OC)sc1=Nc1ccc(F)c(F)c1,,-11.1%
CCCCCCCOc1ccc(C2(C)NC(=O)NC2=O)cc1 (stereo not given),8.91 µM (active),
Cn1c(CCN2CCCCC2)nc2cc(NS(=O)(=O)c3ccc(F)cc3)ccc21,12.6 µM (active),
CCOc1ccc(N(C)C(=O)CCc2nnc3ccc(N4CCCCC4)nn23)cc1,7.94 µM (active),
CCOc1cc(/C=C2\COc3ccccc3C2=O)ccc1OCC(=O)N(C)C,12.6 µM (active),
O=C(O)CCCCCNc1nc(-c2ccccc2)nc2ccccc12,10 µM (active),
O=C(CSc1nnc(COc2ccccc2)n1-c1ccccc1)c1cccs1,11.2 µM (active),
Cc1nn(-c2ccccc2)c(N2CCCC2)c1/C=N/NC(=O)c1ccccc1O,3.98 µM (active),
Cc1ccc2[nH]c3c(c2c1)CCCC3NC(=O)CCl (stereo not given),4.47 µM (active),
CCOC(=O)C(CC)(CC)C(=O)/C=C/c1ccc(Br)cc1,6.31 µM (active),

SMILES,Potency,"activity change, negative = inhibition"
Oc1cccc2ccc(/C=C/c3ccccc3Br)nc12,2.24 µM (active),
Cc1ccc(Cl)cc1Nc1nc(-c2sc(NC(=O)C(C)(C)C)nc2C)cs1,2.82 µM (active),
Cc1ccc(S(=O)(=O)C2(C(=O)N3CCCCCC3)CC2)cc1,,-5.14%
COc1ccc(OC)c(C(=O)NC2CC(C)(C)Cc3c2cnn3-c2ccccc2)c1 (stereo not given),11.2 µM (active),
COC(=O)c1c(-n2c(C)cc(C=O)c2C)sc2c1CCCC2,12.6 µM (active),
CCN1CCCC1CNC(=O)c1ccc2c(c1)N(Cc1ccccc1F)C(=O)c1ccccc1S2(=O)=O (stereo not given),2 µM (active),
CCCCN(CCCNC(=O)c1ccc(CS(=O)(=O)c2ccc(OC)cc2)o1)Cc1ccccc1,5.01 µM (active),
CC1CCN(CCCNS(=O)(=O)c2cc(Br)cc3c2N(C(=O)C2CC2)CC3)CC1,12.6 µM (active),
O=C(NC1CCCC1)C(c1ccncc1)N(Cc1ccco1)C(=O)c1ccc(-c2ccccc2)[nH]1 (stereo not given),7.94 µM (active),
CCc1ccc(-c2nc3ccc(Br)cc3c(C(=O)O)c2C)s1,,-11.4%
N#C/C(=C\c1ccccn1)c1ccccn1,11.2 µM (active),
CC(C)N1CCc2c(sc(NC(=S)NC(=O)c3ccccc3)c2C#N)C1,2 µM (active),
O=C(CCNS(=O)(=O)c1cccc2nonc12)NCCc1ccc(Cl)cc1,11.2 µM (active),
O=C(Nc1cccc(Br)c1)c1ccc2snnc2c1,,-6.94%
COc1ccc(C2(CCN)CC(C)N(C)CC2C)cc1 (stereo not given),15.8 µM (active),
O=C(COc1ccccc1)NNc1c2ccccc2nc2ccccc12,5.01 µM (active),
COCCNC(=O)/C(C#N)=C/C=C/c1ccccc1[N+](=O)[O-],10 µM (active),
Cc1cc(C(=O)OC(C)C(=O)Nc2nc(-c3ccccc3)cs2)c(C)o1 (stereo not given),,-14.6%
Nc1nonc1-n1nnc(C(=O)N/N=C/c2cccc(Cl)c2)c1-c1ccc2c(c1)OCO2,0.0708 µM (active),
OC(c1cc(C(F)(F)F)nc2c(C(F)(F)F)cccc12)C1CCCCN1 (stereo not given),0.0501 µM (active),
